Screens from PubChem.
Shown are actives, neighbours in structure and some others; about 17% of the full set was active somewhere.
HT1080-NT tox = qHTS for induction of synthetic lethality in tumor cells producing 2HG: qHTS for the HT-1080-NT fibrosarcoma cell line; HT-1080-NT fibrosarcoma viability, CellTiter-Glo ATP luminescence, 48 h; Potency, µM (doses to about 46.1 µM), inactives show at the top dose activity, negative = less viability, most hits filed as cytotoxic; hit rate 1.6% among 360,000; AID 686970, 2013;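 also: NT is the 2HG producing partner of a matched IDH1 knockdown line; 0% = DMSO-treated cells and -100% = media-only wells without cells; nearly all actives have a fitted effect of over 55% in size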
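Luminescent CellTiter-Glo readout after 48 hours of compound exposure at 37 degrees C defined viability of HT-1080-NT cells. Activity was normalized to DMSO wells and cell-free media wells; concentration-response curves were fitted and assigned curve classes.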
DT40 TDP1 CPT = qHTS for Inhibitors of human tyrosyl-DNA phosphodiesterase 1 (TDP1): qHTS in cells in presence of CPT | chicken DT40 Tdp1-/-;hTDP1 cells + 20 nM CPT, ATP luminescence, 48 h | hit rate 12% among 420,000 | Potency, µM (top dose mostly 46.2 µM), without a hit: at the highest dose activity change, negative = growth inhibition, hits mostly inhibitors | AID 686979, 2013; also: % is scaled to controls: 0 for no effect and ±100 for the full control effect; nearly all actives have a fitted effect of over 55% in size
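Chicken DT40 Tdp1-/- cells complemented with human TDP1, 400 cells/well, exposed to compounds plus 20 nM camptothecin for at least 48 h at 37 C; viability read as ATP content by CellTiter-Glo luminescence.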
HepG2 tox = qHTS for Inhibitors of TGF-b: Cytotox Counterscreen | Potency, µM (series often up to 46.1 µM), without a hit: at the top dose activity change, negative = cytotoxicity, actives largely listed as cytotoxic | AID 588856, 2011 | HepG2 CAGA-GFP viability, ATP luminescence, 18 h | hit rate 0.76% among 410,000
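CellTiter-Glo luminescence gave cytotoxicity after 18 hours at 37 degrees C. The cells were HepG2 CAGA-GFP in 1% FBS DMEM, stimulated with 500 pg/mL TGF-beta after compound addition. %Activity was normalised to no-cell wells (complete cell-killing) and DMSO (no toxicity), and curves were fitted and classified.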
HT1080 IDH1KD tx = qHTS for induction of synthetic lethality in tumor cells producing 2HG: qHTS for the HT-1080-IDH1KD cell line; HT-1080 IDH1 knockdown viability, ATP luminescence, 48 h; Potency, µM (doses to about 46.1 µM), for the others: at the highest dose activity, negative = toxicity, most hits filed as cytotoxic; hit rate 2% among 360,000;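 also: 0% = DMSO wells and -100% = cell-free medium wells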
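Cytotoxicity counter-line: IDH1KD HT-1080, 48 h, CellTiter-Glo. Curves classed by r2, magnitude and activity.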
DT40 TDP1 no CPT = qHTS for Inhibitors of human tyrosyl-DNA phosphodiesterase 1 (TDP1): qHTS in cells in absence of CPT | DT40 Tdp1-/- hTDP1 cells, no CPT, ATP luminescence, 48 h | Potency, µM (top dose mostly 46.2 µM), for the others: at the highest dose activity change, negative = growth inhibition, most hits filed as inhibitors | hit rate 15% among 420,000 | AID 686978, 2013; also: % is scaled to controls: 0 for no effect and ±100 for the full control effect; nearly all actives have a fitted effect of over 55% in size
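DT40 Tdp1-/-;hTDP1 cells, no CPT (DMSO vehicle only), 400 cells/well; compounds pin-transferred; ≥48 hr, 37 °C; CellTiter-Glo 30 min RT dark, luminescence read.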
TGFb SMAD3 inh = qHTS for Inhibitors of TGF-b; Potency, µM (doses to about 46.1 µM), for inactives: top-dose activity, negative = inhibition, actives largely listed as inhibitors; AID 588855, 2011; hit rate 1.2% among 410,000; HepG2 CAGA-GFP TGF-b/SMAD3 reporter, GFP fluorescence, 18 h; TGF-beta stimulated, 500 pg/mL final; also: % is scaled to controls: 0 for no effect and ±100 for the full control effect; nearly all actives have a fitted effect of over 65% in size
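Per well, imaged GFP fluorescence of HEPG2 CAGA-GFP cells gives the signal; cells get compound, then TGF-beta (500 pg/mL final), 18 h at 37 degrees C; %Activity versus -TGF-beta and +DMSO controls.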
* hit, by the source's call; ? = inconclusive; . = not tested or not shown; [ ] = dose if it differs, or a comment. Calls follow the shape of the dose curve; as a rule, active = well fitted curve in the direction sought with a large enough effect; inconclusive = small, poorly fitted or top-dose-only effect, or another doubt; inactive = no such curve, though single readings can be large; an effect the other way counts as inactive or inconclusive. Potency is read from the fitted curve at half-maximal effect.

SMILES	HT1080-NT tox	DT40 TDP1 CPT	HepG2 tox	HT1080 IDH1KD tx	DT40 TDP1 no CPT	TGFb SMAD3 inh
C/C(=N\NC(=O)c1cccc(N/N=C(\C)c2ccncc2)c1)c1ccncc1	-1.1%	20.6µM*	-21.9%	-1.1%	?	0.8%
COc1ccc(N2CCN(c3cncc(C)n3)CC2)cc1	27.1%	-19.2%	5.6%	27.1%	-13.4%	10.6%
Cc1ccc(Nc2nc(-c3ccc(O)c(O)c3)cs2)nc1	?	1.03µM*	-28.1%	23.1µM*	1.3µM*	?
O=C(c1cccnc1)C1CCCN(Cc2ccc3c(c2)CN(C(=O)c2ccc4[nH]ccc4c2)CCO3)C1 (stereo not drawn)	.	-6.0%[9.04 µM]	.	.	?	.
CCOc1ccc(CNC(=O)Cn2nc(C)n3cccc3c2=O)cc1	.	-6.8%	12.0%	.	-14.6%	40.9%
CCOc1ccc(C(=O)Nc2ccc(-c3nc4cc(C)ccc4o3)cc2)cc1	.	.	-19.6%	.	.	-1.0%
COc1cccc(NC(=O)c2oc3ccccc3c2NC(=O)c2ccc3c(c2)OCO3)c1	-16.7%	14.1µM*	-48.3%	-30.0%	?	-2.0%
CCN(CC)CCn1c(=N)n(CC(O)c2ccco2)c2ccccc21 (stereo not drawn)	-1.0%	-13.3%	-26.9%	0.4%	?	-17.9%
CCCCOc1ccc(C(=O)NCCc2csc3nc(-c4ccccc4F)nn23)cc1	.	25.9µM*	-15.6%	.	?	-6.6%
CC(C)c1ccc(NC(=O)Nc2nc(C(N)c3ccccc3Cl)cs2)cc1 (stereo not drawn)	?	13µM*	-102.2%	?	10.3µM*	?
CCCC1CCc2c(sc(NC(=O)OCC)c2C#N)C1 (stereo not drawn)	?	14.6µM*	-9.7%	18.4µM*	23.1µM*	12.0%
Cc1nn(-c2ccc(F)cc2)c2c1cc(C#N)c1nc3ccccc3n12	11.2%	-1.8%	4.7%	8.8%	3.5%	-12.0%
Cc1noc(C)c1S(=O)(=O)N1CCC(C(=O)N2CCC(C)CC2)CC1	-0.3%	-10.9%	4.1%	-2.2%	2.3%	-18.7%
CC(C)(C)[C@@H]1COC(=O)[C@H](Cc2ccc(F)cc2)C/C=C\C[C@H](CC(=O)N(CCO)Cc2ccccc2)C(=O)N1	-14.1%	13µM*	-26.1%	-8.5%	20.6µM*	-20.0%
Cc1ccc(C(=O)c2cnc3cc4c(cc3c2S(=O)(=O)c2ccccc2)OCCO4)cc1	-24.2%	18.4µM*	-5.9%	-26.8%	23.1µM*	12.0%
CC(C)(C)OC(=O)N1CCN(C(=O)OCC2c3ccccc3-c3ccccc32)CC1C(=O)O (stereo not drawn)	-4.8%	23.1µM*	-14.3%	-0.6%	?	-1.9%
O=C(c1ccco1)N1CCN(C(=O)c2ccc(CS(=O)c3cccc(Cl)c3)o2)CC1 (stereo not drawn)	-1.7%	-15.7%	0.1%	6.2%	-16.5%	4.6%
Cc1ccc(S(=O)(=O)/C(=C/Cl)NC(=O)c2ccccc2)cc1	?	18.4µM*	-2.5%	20.6µM*	14.6µM*	?
CC(C)(C)OC(=O)[C@H](Cc1ccccc1)NC(=O)c1ncn2c1c(=O)[nH]c1ccc(Br)cc12	12.0%	4.61µM*	5.0%	6.6%	3.26µM*	21.9%
CCC(=O)Nc1cccc2cccnc12	13.4%	12.0%	-29.2%	11.9%	2.9%	17.2%
CC(=O)c1ccc(NC(=S)N2CC(C)CC(C)C2)cc1 (stereo not drawn)	8.7%	-27.3%	-5.7%	7.1%	-25.6%	-21.0%
O=C(/C=C/c1ccccc1Cl)Nc1ccncc1	3.6%	?	0.4%	1.1%	?	0.0%
